LYPLA1 inh – blocks human lysophospholipase 1, a PME1 counter-screen; O75608; recombinant LYPLA1, FP-Rh probe fluorescence polarization; inhibition, % at 5.9 µM; 320,000 tested, 0.16% active; AID 2174;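 active = inhibition above the mean of all tested compounds plus 3 SD, set per campaign, cut at about 14% in these data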;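 note: inhibitors block serine hydrolase probe labeling of LYPLA1 so polarization falls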
LYPLA2 counter – counter-screen for PME1 inhibitors: inhibitors of human LYPLA2; O95372; recombinant LYPLA2, FP-Rh probe fluorescence polarization; inhibition, % at 5.9 µM; 320,000 tested, 0.38% active; AID 2177;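 active = inhibition above the screen-wide mean plus 3 SD, limit set per campaign, cut at about 26% in these data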
PME-1 primary – blocks human protein phosphatase methylesterase 1; Q9Y570; recombinant PME-1, FP-Rh probe fluorescence polarization; inhibition, % at 5.9 µM; 320,000 tested, 0.53% active; AID 2130;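 active = inhibition above the campaign mean of all compounds plus 3 SD, cut at about 26% in these data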;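 note: competitive labeling of PME-1 active site by serine hydrolase directed probe; inhibitors block probe labeling so polarization falls and inhibition rises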
PAD4 inh – blocks human protein arginine deiminase 4. inhibition, % at 6.36 µM. 330,000 tested, 0.41% active. AID 485272. recombinant PAD4, RCA probe fluorescence polarization. Q9UM07;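 active = percent inhibition above a cutoff equal to the mean of all tested compounds plus 3 SD, cut at about 15% in these data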
Target sequence (Q9UM07 whole entry, looked up): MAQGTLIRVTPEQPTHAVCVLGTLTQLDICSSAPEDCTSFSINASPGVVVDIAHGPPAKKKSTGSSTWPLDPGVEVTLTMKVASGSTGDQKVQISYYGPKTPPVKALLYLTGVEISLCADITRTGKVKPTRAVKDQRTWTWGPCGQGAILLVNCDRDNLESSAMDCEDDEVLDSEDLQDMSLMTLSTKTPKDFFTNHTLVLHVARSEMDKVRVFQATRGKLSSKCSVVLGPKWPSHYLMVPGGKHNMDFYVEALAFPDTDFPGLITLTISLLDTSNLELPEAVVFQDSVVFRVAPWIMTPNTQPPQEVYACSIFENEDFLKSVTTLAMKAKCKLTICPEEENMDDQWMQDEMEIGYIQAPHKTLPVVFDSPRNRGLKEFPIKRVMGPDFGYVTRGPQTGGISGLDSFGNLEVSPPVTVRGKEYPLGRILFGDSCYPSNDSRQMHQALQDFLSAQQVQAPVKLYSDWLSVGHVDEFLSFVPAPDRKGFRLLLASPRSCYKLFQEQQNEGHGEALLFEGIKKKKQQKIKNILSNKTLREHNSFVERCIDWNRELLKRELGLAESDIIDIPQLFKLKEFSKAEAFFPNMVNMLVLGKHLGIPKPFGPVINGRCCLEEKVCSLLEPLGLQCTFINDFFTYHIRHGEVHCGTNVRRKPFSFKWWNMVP
GSTO1 counter – blocks human GSTO1 in RBBP9 counter-screen | P78417 | 300,000 tested, 1.1% active | inhibition, % at 5.96 µM | recombinant GSTO1, activity-based probe fluorescence polarization | AID 1974;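 active = inhibition above the campaign mean inhibition plus 3 SD, cut at about 35% in these data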
Fam108B counter – Fam108B inhibition, counter-screen for RBBP9 inhibitors | recombinant Fam108B, FP-Rh probe fluorescence polarization | AID 1947 | 300,000 tested, 0.33% active | inhibition, % at 9.51 µM;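 active = inhibition above the screen mean inhibition plus 3 SD, computed separately per campaign, cut at about 18% in these data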;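 note: inhibitors lower polarization as less probe binds the enzyme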
Numbers stand for hits. Sampled rows, rich in hits. Any-hit rate of the full collection: about 1.8%.

What do the screens show for `O=C(O)c1ccc(Oc2cc(Oc3ccc(C(=O)O)cc3)cc([N+](=O)[O-])c2)cc1`?
LYPLA1 inh: inactive; LYPLA2 counter: inactive; PME-1 primary: inactive; PAD4 inh: inactive; GSTO1 counter: inactive; Fam108B counter: inactive

Results for COc1ccc(-c2nc(NC(=O)c3[nH]c(C)c(C(C)=O)c3C)sc2C)cc1 ?
LYPLA1 inh: inactive; LYPLA2 counter: inactive; PME-1 primary: 47; PAD4 inh: inactive; GSTO1 counter: inactive; Fam108B counter: inactive

Results for CCOc1ccc(NC(=S)Nc2ccc(OCC)cc2)cc1 ?
LYPLA1 inh: inactive; LYPLA2 counter: inactive; PME-1 primary: inactive; PAD4 inh: inactive; GSTO1 counter: inactive; Fam108B counter: inactive

Results for CNC(=O)c1c(NC(=O)c2ccc(S(=O)(=O)N3CCCC3)cc2)sc2c1CCN(C(C)C)C2 ?
LYPLA1 inh: inactive; LYPLA2 counter: inactive; PME-1 primary: 34; PAD4 inh: inactive; GSTO1 counter: inactive; Fam108B counter: inactive

How did Cc1cc(/C=C2\SC(=S)NC2=O)c(C)n1C do in these assays?
LYPLA1 inh: inactive; LYPLA2 counter: inactive; PME-1 primary: inactive; PAD4 inh: inactive; GSTO1 counter: 46; Fam108B counter: inactive

Results for COc1ccc2c(c1)OC(O)(C(F)(F)F)CC2=O (centres undefined) ?
LYPLA1 inh: inactive; LYPLA2 counter: inactive; PME-1 primary: inactive; PAD4 inh: inactive; GSTO1 counter: 36; Fam108B counter: inactive

How did CC1(C)Cc2c(sc3[nH]c(=S)[nH]c(=O)c23)CO1 do in these assays?
LYPLA1 inh: inactive; LYPLA2 counter: inactive; PME-1 primary: inactive; PAD4 inh: inactive; GSTO1 counter: inactive; Fam108B counter: inactive

What do the screens show for `CC(=O)c1cccc(N2Cc3ccccc3C2=NC(=O)CCl)c1`?
LYPLA1 inh: inactive; LYPLA2 counter: inactive; PME-1 primary: inactive; PAD4 inh: inactive; GSTO1 counter: 78; Fam108B counter: inactive

Results for CCCCn1c2ccccc2c2nnc(SCC(=O)NC3=NN=C(c4ccccc4)CS3)nc21 ?
LYPLA1 inh: inactive; LYPLA2 counter: inactive; PME-1 primary: inactive; PAD4 inh: 21; GSTO1 counter: inactive; Fam108B counter: inactive

How did CCC1(C)Cc2c(sc3nc(NN)n(C)c(=O)c23)CO1 (centres undefined) do in these assays?
LYPLA1 inh: inactive; LYPLA2 counter: inactive; PME-1 primary: 37; PAD4 inh: inactive; GSTO1 counter: inactive; Fam108B counter: inactive

Results for NS(=O)(=O)c1ccc(NC(=S)Nc2ccn(Cc3cccc4ccccc34)n2)cc1 ?
LYPLA1 inh: inactive; LYPLA2 counter: inactive; PME-1 primary: inactive; PAD4 inh: inactive; GSTO1 counter: inactive; Fam108B counter: inactive

How did CCCCN1C(=O)C2(NNc3ccccc3O2)c2ccccc21 (centres undefined) do in these assays?
LYPLA1 inh: inactive; LYPLA2 counter: inactive; PME-1 primary: inactive; PAD4 inh: inactive; GSTO1 counter: inactive; Fam108B counter: inactive

What do the screens show for `O=c1[nH]c(C2CCN(S(=O)(=O)c3ccc(F)cc3)CC2)nc2c1nnn2Cc1ccc2c(c1)OCCO2`?
LYPLA1 inh: inactive; LYPLA2 counter: inactive; PME-1 primary: 32; PAD4 inh: inactive; GSTO1 counter: inactive; Fam108B counter: inactive

What do the screens show for `CC(C)=NNc1nc2sc3c(c2c(=O)[nH]1)CC(C)(C)OC3`?
LYPLA1 inh: inactive; LYPLA2 counter: inactive; PME-1 primary: 36; PAD4 inh: inactive; GSTO1 counter: inactive; Fam108B counter: inactive

What do the screens show for `O=C(O)c1[nH]c2ccccc2c1C(c1cc(Br)ccc1O)c1c(C(=O)O)[nH]c2ccccc12`?
LYPLA1 inh: inactive; LYPLA2 counter: inactive; PME-1 primary: inactive; PAD4 inh: inactive; GSTO1 counter: 59.4; Fam108B counter: inactive

What do the screens show for `C/C(CCC(=O)O)=N/Nc1ccc([N+](=O)[O-])cc1[N+](=O)[O-]`?
LYPLA1 inh: inactive; LYPLA2 counter: inactive; PME-1 primary: inactive; PAD4 inh: inactive; GSTO1 counter: 38; Fam108B counter: inactive

What do the screens show for `CCCCC(=O)c1ccc(O)cc1`?
LYPLA1 inh: inactive; LYPLA2 counter: inactive; PME-1 primary: inactive; PAD4 inh: inactive; GSTO1 counter: inactive; Fam108B counter: inactive

What do the screens show for `COc1cc(CNc2ccc(N3CCCC3)cc2)ccc1OCc1ccccc1`?
LYPLA1 inh: inactive; LYPLA2 counter: inactive; PME-1 primary: inactive; PAD4 inh: inactive; GSTO1 counter: 53.5; Fam108B counter: inactive

How did Cc1ccccc1OCC(=O)Nc1ccccc1-c1ccccc1 do in these assays?
LYPLA1 inh: inactive; LYPLA2 counter: inactive; PME-1 primary: inactive; PAD4 inh: inactive; GSTO1 counter: inactive; Fam108B counter: inactive

How did Cc1ccc(Nc2nnc(SC/C(O)=C(\C#N)c3nc4ccccc4[nH]3)s2)c(C)c1 do in these assays?
LYPLA1 inh: inactive; LYPLA2 counter: inactive; PME-1 primary: 64.2; PAD4 inh: inactive; GSTO1 counter: inactive; Fam108B counter: inactive

Results for Cn1c(=O)oc2cc(S(=O)(=O)N3CCC(C(=O)N4CCN(c5ccccc5)CC4)CC3)ccc21 ?
LYPLA1 inh: inactive; LYPLA2 counter: inactive; PME-1 primary: inactive; PAD4 inh: inactive; GSTO1 counter: inactive; Fam108B counter: inactive

Results for C=CCOc1c(OC)cc(/C=N/Nc2cccc(C(=O)O)c2)c(Br)c1Br ?
LYPLA1 inh: inactive; LYPLA2 counter: inactive; PME-1 primary: 46; PAD4 inh: inactive; GSTO1 counter: inactive; Fam108B counter: 25

How did CCN(C(=O)COC(=O)c1cc(S(=O)(=O)N(C)C)ccc1Cl)C1CCS(=O)(=O)C1 (centres undefined) do in these assays?
LYPLA1 inh: inactive; LYPLA2 counter: inactive; PME-1 primary: inactive; PAD4 inh: inactive; GSTO1 counter: inactive; Fam108B counter: inactive

How did Cc1ccc(C(=O)OCC(=O)NC(C)c2ccccc2)s1 (centres undefined) do in these assays?
PAD4 inh: inactive

How did COc1ccc(NS(=O)(=O)c2ccc3c(c2)N(C(C)=O)CCO3)cc1 do in these assays?
LYPLA1 inh: inactive; LYPLA2 counter: inactive; PME-1 primary: inactive; PAD4 inh: inactive; GSTO1 counter: inactive; Fam108B counter: inactive

How did Nc1nc(SCC(=O)NCCOCCO)nc2sc3c(c12)CCCC3 do in these assays?
LYPLA1 inh: inactive; LYPLA2 counter: inactive; PME-1 primary: inactive; PAD4 inh: inactive; GSTO1 counter: inactive; Fam108B counter: inactive

What do the screens show for `O=C(c1ccc2oc(CCCc3ccccc3)nc2c1)N1CCCC(CCCO)C1` (centres undefined)?
LYPLA1 inh: inactive; LYPLA2 counter: inactive; PME-1 primary: 42.0; PAD4 inh: inactive; GSTO1 counter: inactive; Fam108B counter: inactive

How did COc1ccc(CNC(=O)CCCN2C(=O)NC3(CCCC3)C2=O)cc1 do in these assays?
LYPLA1 inh: inactive; LYPLA2 counter: inactive; PME-1 primary: inactive; PAD4 inh: inactive

What do the screens show for `CC(=O)c1c(C)[nH]c(C(=O)Nc2nc(-c3ccc(Cl)cc3)cs2)c1C`?
LYPLA1 inh: inactive; LYPLA2 counter: inactive; PME-1 primary: 51; PAD4 inh: inactive; GSTO1 counter: inactive; Fam108B counter: inactive

Results for O=C(O)CC1S/C(=N/N=C/c2ccc(-c3ccc(Cl)c([N+](=O)[O-])c3)o2)NC1=O (centres undefined) ?
LYPLA1 inh: inactive; LYPLA2 counter: inactive; PME-1 primary: inactive; PAD4 inh: inactive; GSTO1 counter: 37; Fam108B counter: inactive
